Results on 40 molecules are retold here after PubChem BioAssay.

Structures are written as SMILES. Values without a mark were called inactive. The rule behind the calls is not given here.

The assay deals with Pantothenate synthetase (Mycobacterium tuberculosis (strain ATCC 25618 / H37Rv)) (UniProt P9WIL5). The assay is described as follows: Coupled enzyme confirmation of inhibitors against recombinant Mtb PanC (AID 375).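 Note: 0% = full reaction with vehicle and 100% = no enzyme background.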 The settings on record: coupled enzyme assay; at 10 µM, hits give high values.
Sequence of Pantothenate synthetase (Mycobacterium tuberculosis (strain ATCC 25618 / H37Rv)) (P9WIL5 whole entry, looked up): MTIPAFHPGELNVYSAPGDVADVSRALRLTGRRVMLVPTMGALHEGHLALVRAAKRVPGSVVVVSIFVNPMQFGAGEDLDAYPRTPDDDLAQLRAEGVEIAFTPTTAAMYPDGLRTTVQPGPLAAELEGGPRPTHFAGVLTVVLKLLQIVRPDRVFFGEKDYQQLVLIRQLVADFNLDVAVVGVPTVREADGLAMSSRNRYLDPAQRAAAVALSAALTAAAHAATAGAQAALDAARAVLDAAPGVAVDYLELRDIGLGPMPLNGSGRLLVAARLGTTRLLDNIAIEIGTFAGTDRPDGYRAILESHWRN
Turning to `Cc1cc(C)n(CCc2nc(-c3cccs3)cs2)n1`, the inhibition is 2%.

In the case of `Brc1ccc2ncnc(Nc3ccc(N4CCOCC4)cc3)c2c1`, the inhibition was 0%. Turning to `CCCCn1cnc2c(c1=O)c1nc3ccccc3nc1n2Cc1ccc2c(c1)OCO2`, the inhibition was 0%. The value for `COC(=O)C1=CN(C)C=C(C(=O)OC)C1c1ccc(O)c(OC)c1` was 0%. For the molecule `COc1ccc(-c2noc(-c3cc(Cl)ccc3Cl)n2)cc1OC`, the inhibition is 2%. Consider `CC(NC(=O)CSc1n[nH]c(=O)n1C1CC1)C12CC3CC(CC(C3)C1)C2` (stereo not given), for which the inhibition is 3%. Regarding `Cc1ccc(S(=O)(=O)N2CCC(C(=O)N3CCN(Cc4ccccc4)CC3)CC2)cc1`, the inhibition was 0%. The value for `CCOc1ccc(S(=O)(=O)n2nc(C)cc2C)c2ccccc12` was 0%; that for `CC(C)Oc1ccc(-c2nn(-c3ccccc3)cc2/C=c2\sc3ncnn3c2=O)cc1` was 0%. As for `C=CCn1c(-c2cccs2)nc2nc3ccccc3nc21`, the figure is 0%. As for `Cc1[nH]c(=O)[nH]c(=O)c1S(=O)(=O)N1CCCC(C(=O)NCc2ccco2)C1` (stereo not given), the figure is 5%; as for `CCC(=O)N1CCN(c2nc(-c3ccccc3)c3c(c2C#N)CCCC3)CC1`, 4%; as for `CCN1C(=O)CC(N2CCC(Nc3ccc(F)cc3)CC2)C1=O` (stereo not given), 0%. With `CCc1n[nH]c2c1C(=O)CC(C)(C)C2`, the inhibition was 2%. The value for `CC(C)(C)c1ccc(OCC(=O)O)cc1` was 1%; that for `CCOc1ccc(CNc2ccc3c(c2)ncn3C)cc1` was 0%; that for `Cc1nnc(SCC(=O)N2CCC(C(=O)Nc3nccs3)CC2)n1Cc1ccccc1` was 0%. As for `O=C(O)C1CCCCC1C(=O)NCCc1ccccc1` (stereo not given), the figure is 0%. Consider `O=c1c2ccccc2nc2n1CCN2`, for which the inhibition was 0%. Consider `O=c1cnnc(NCc2ccccc2)[nH]1`, for which the inhibition is 0%. As for `Cc1cc2cc(CCNC(=O)CC(C)C)c(=O)[nH]c2cc1C`, the inhibition was 9%. In the case of `Cc1cc(C)nc(SCc2csc(N)n2)n1`, the inhibition is 1%. As for `COc1cccc(C2C3=C(N=C4SCC(=O)N42)c2ccccc2CC3)c1OC` (stereo not given), the figure is 4%; as for `Cc1c(Cl)cccc1N1C(=O)c2ccccc2C1=O`, 0%.

For the molecule `COc1ccccc1-n1cnc(N)c1C(C)=O`, the inhibition was 0%. Turning to `CCC(C)N=C1SCC(C)(/C=N/O)S1` (stereo not given), the inhibition was 0%.

As for `CCSc1ccccc1C(=O)NCc1ccc(S(N)(=O)=O)cc1`, the inhibition was 0%. Consider `CCCC(=O)Nc1cc(C)c2c(=O)oc3ccccc3c2n1`, for which the inhibition was 2%. As for `COc1cc(C(=O)Nc2cccc(-c3nc4cc(C)ccc4o3)c2)cc(OC)c1OC`, the inhibition is 3%. Take `Nn1c(SCc2csc(-c3ccccc3)n2)nnc1-c1cccs1`: the inhibition was 0%. Regarding `CCNc1nc(OC)nc(Oc2ccc(=O)n(-c3ccccc3)n2)n1`, the inhibition is 4%.

In the case of `CC(=O)NCc1nc2ccccc2n1C(C)C`, the inhibition is 0%.

Regarding `O=C(c1cnc2n(c1=O)CCS2)N1CCc2ccccc21`, the inhibition was 2%. Take `N#CC1=C(N)N(c2ccccc2)C(c2ccco2)C1(C#N)C#N` (stereo not given): the inhibition is 2%. In the case of `COC(=O)Nc1ccc(S(=O)(=O)N2CCCCCC2)cc1`, the inhibition was 0%. The value for `Cc1ccc(S(=O)(=O)CC(=O)N2CCCCCC2)cc1` was 0%. Take `COc1ccc(-c2cc(C(F)F)n3ncc(C(=O)NCC4CCCO4)c3n2)cc1` (stereo not given): the inhibition is 4%. On to `CCOC(=O)Cn1c2c(c(=N)c3ccccc31)CCC2`, for which the inhibition is 13%. As for `CC(C)(C)c1nc(CN2CCOCC2)ccc1O`, the inhibition is 1%. As for `NS(=O)(=O)c1ccc(C(=O)O)cc1`, the figure is 0%.

By inhibition is commonly meant the percentage by which the read-out fell short of the control.
